# Measured values published in PubChem BioAssay (NCI).
# The panel holds about 79,000 compounds, 15% with a hit somewhere; the sample as a whole holds those more often. A number with no mark means an inactive call. The source made the active and inactive calls. Cut-off read from the data, not from the text of the source: active = growth inhibition above about 70%; inactive = the rest.
# Experiments:
# [1] = NCI Yeast Anticancer Drug Screen. Data for the rad52 strain (AID 147);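 note: 0% = growth of vehicle-treated control cultures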; settings: S. cerevisiae rad52 mutant growth inhibition, active compounds read high
# How it was run: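 Here a repair-compromised yeast strain receives each compound; its growth is then quantified and normalised to vehicle-only controls.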
# [2] = NCI Yeast Anticancer Drug Screen. Data for the wt1 strain (AID 149);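 note: 0% = growth of vehicle-treated wt1 cultures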; settings: S. cerevisiae wt1 strain (SPY 50644) growth inhibition, active compounds read high
# How it was run: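 Yeast wt1 strain exposed to compounds; growth inhibition measured relative to vehicle-treated controls.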
# [3] = NCI Yeast Anticancer Drug Screen. Data for the rad50EPP+ strain (AID 151);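 note: 0% = growth of vehicle-treated control cultures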; settings: S. cerevisiae rad50 mutant strain, active compounds read high
# How it was run: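 Read-out is yeast growth inhibition relative to vehicle; cells used were the rad50EPP+ strain.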
# [4] = NCI Yeast Anticancer Drug Screen. Data for the mgt1 strain (AID 153); settings: S. cerevisiae mgt1 mutant growth inhibition, active compounds read high
# How it was run: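 Measured: inhibition of mgt1 yeast growth by compound, normalized to vehicle-treated cultures.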
# [5] = NCI Yeast Anticancer Drug Screen. Data for the rad50 strain (AID 155);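 note: 0% = growth of vehicle-only cultures of the same strain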; settings: S. cerevisiae rad50 strain growth inhibition, active compounds read high
# How it was run: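 Yeast carrying a defined DNA repair defect were exposed to test compounds, and growth was compared with vehicle-treated controls to give percent inhibition.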
# [6] = NCI Yeast Anticancer Drug Screen. Data for the mec2-1 strain (AID 157); settings: S. cerevisiae mec2-1 strain, active compounds read high
# How it was run: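 Using mec2-1 yeast: add compound, measure growth, express inhibition versus vehicle-treated cultures.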
# [7] = NCI Yeast Anticancer Drug Screen. Data for the rad14 strain (AID 159);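 note: 0% = growth of vehicle-treated control cultures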; settings: S. cerevisiae rad14 strain growth inhibition, active compounds read high
# How it was run: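 Yeast cells carrying a defined DNA-repair defect were exposed to compounds, and growth inhibition was calculated relative to vehicle-treated control cultures.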
# [8] = NCI Yeast Anticancer Drug Screen. Data for the sgs1 mgt1 strain (AID 161);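 note: 0% = growth of cultures given vehicle only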; settings: S. cerevisiae sgs1 mgt1 strain, active compounds read high
# How it was run: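 This yeast growth screen uses a strain with defined DNA-repair lesions; compound-treated growth is compared with vehicle-treated growth.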
# [9] = NCI Yeast Anticancer Drug Screen. Data for the CLN2oe strain (AID 163);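 note: 0% = growth of vehicle-only control cultures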; settings: S. cerevisiae CLN2oe strain, active compounds read high
# How it was run: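 Whole-cell yeast growth assay. A strain engineered for altered cell-cycle control received compound, and inhibition relative to vehicle-treated cultures was recorded.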
# [10] = NCI Yeast Anticancer Drug Screen. Data for the cln2 rad14 strain (AID 165);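 note: 0% = growth equal to vehicle treated cultures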; settings: S. cerevisiae cln2 rad14 strain, active compounds read high
# How it was run: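 Yeast strain cln2 rad14, bearing defects in cell cycle control and DNA repair, serves as the test system; values reflect growth inhibition compared with vehicle.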
# [11] = NCI Yeast Anticancer Drug Screen. Data for the bub3 strain (AID 167); settings: S. cerevisiae bub3 mutant strain, active compounds read high
# How it was run: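 Compounds were applied to a genetically altered yeast strain carrying a cell-cycle control defect. Growth inhibition was scored against vehicle-treated controls.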
# [12] = NCI Yeast Anticancer Drug Screen. Data for the wt2 strain (AID 169);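 note: 0% = growth of vehicle-treated yeast cultures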; settings: S. cerevisiae wt2 strain growth inhibition, active compounds read high
# How it was run: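 Treated yeast vs. vehicle-treated yeast: growth inhibition determined.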
# [13] = NCI Yeast Anticancer Drug Screen. Data for the mlh1 strain (AID 171);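 note: 0% = growth of vehicle-treated control cultures of the same strain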; settings: S. cerevisiae mlh1 strain growth inhibition, active compounds read high
# How it was run: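 A yeast strain with a defined genetic lesion serves as the test organism. Cultures receive compound or vehicle, and growth is measured.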
# [14] = NCI Yeast Anticancer Drug Screen. Data for the sgs1 strain (AID 173);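 note: 0% = growth of vehicle-only control cultures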; settings: S. cerevisiae sgs1 mutant, active compounds read high
# How it was run: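 A genetically defined yeast mutant is incubated with the test compound, and its growth is compared to that of the same strain given vehicle.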
# [15] = NCI Yeast Anticancer Drug Screen. Data for the mlh1 rad18 strain (AID 175); settings: S. cerevisiae mlh1 rad18 strain growth inhibition, active compounds read high
# How it was run: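 Steps: expose repair-defective yeast to compound; measure growth; express inhibition against vehicle-treated controls.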
# [16] = NCI Yeast Anticancer Drug Screen. Data for the rad18 strain (AID 177); settings: S. cerevisiae rad18 mutant growth inhibition, active compounds read high
# How it was run: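 Measured value is growth inhibition of a yeast strain bearing a DNA repair alteration, referenced to vehicle-treated cells.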
# [17] = at 5.0 µM (retest, dose inferred, filed as 0.5)
# [18] = at 50.0 µM (retest, dose inferred, filed as 5.0)
smiles,measurement,setting,value
N#CC(C(=O)Nc1ccccc1)C1=C(Cl)C(=O)c2ccccc2C1=O (stereo not drawn),growth inhibition,[1]; at 1.2 µM,7%
same,growth inhibition,[1]; at 3.7 µM,57%
same,growth inhibition,[1]; at 11.0 µM,98% (active)
same,growth inhibition,[1]; at 33.0 µM,98% (active)
same,growth inhibition,[1]; at 100.0 µM,97% (active)
same,growth inhibition,[2]; at 1.2 µM,-23%
same,growth inhibition,[2]; at 3.7 µM,12%
same,growth inhibition,[2]; at 11.0 µM,95% (active)
same,growth inhibition,[2]; at 33.0 µM,97% (active)
same,growth inhibition,[2]; at 100.0 µM,96% (active)
same,growth inhibition,[3]; at 1.2 µM,13%
same,growth inhibition,[3]; at 3.7 µM,43%
same,growth inhibition,[3]; at 11.0 µM,97% (active)
same,growth inhibition,[3]; at 33.0 µM,97% (active)
same,growth inhibition,[3]; at 100.0 µM,96% (active)
same,growth inhibition,[4]; at 1.2 µM,23%
same,growth inhibition,[4]; at 3.7 µM,6%
same,growth inhibition,[4]; at 11.0 µM,98% (active)
same,growth inhibition,[4]; at 33.0 µM,97% (active)
same,growth inhibition,[4]; at 100.0 µM,97% (active)
same,growth inhibition,[5]; at 1.2 µM,4%
same,growth inhibition,[5]; at 3.7 µM,38%
same,growth inhibition,[5]; [17],9%
same,growth inhibition,[5]; at 11.0 µM,97% (active)
same,growth inhibition,[5]; at 33.0 µM,97% (active)
same,growth inhibition,[5]; [18],98% (active)
same,growth inhibition,[5]; at 50.0 µM,91.8% (active)
same,growth inhibition,[5]; at 100.0 µM,96% (active)
same,growth inhibition,[6]; at 1.2 µM,-8%
same,growth inhibition,[6]; at 3.7 µM,73% (active)
same,growth inhibition,[6]; [17],73% (active)
same,growth inhibition,[6]; at 11.0 µM,98% (active)
same,growth inhibition,[6]; at 33.0 µM,97% (active)
same,growth inhibition,[6]; [18],99% (active)
same,growth inhibition,[6]; at 50.0 µM,93% (active)
same,growth inhibition,[6]; at 100.0 µM,96% (active)
same,growth inhibition,[7]; at 1.2 µM,-26%
same,growth inhibition,[7]; at 3.7 µM,42%
same,growth inhibition,[7]; at 11.0 µM,98% (active)
same,growth inhibition,[7]; at 33.0 µM,97% (active)
same,growth inhibition,[7]; at 100.0 µM,95% (active)
same,growth inhibition,[8]; [17],8%
same,growth inhibition,[8]; [18],98% (active)
same,growth inhibition,[8]; at 50.0 µM,93.1% (active)
same,growth inhibition,[9]; at 1.2 µM,4%
same,growth inhibition,[9]; at 3.7 µM,45%
same,growth inhibition,[9]; at 11.0 µM,98% (active)
same,growth inhibition,[9]; at 33.0 µM,97% (active)
same,growth inhibition,[9]; at 100.0 µM,96% (active)
same,growth inhibition,[10]; [17],53%
same,growth inhibition,[10]; [18],98% (active)
same,growth inhibition,[10]; at 50.0 µM,91.8% (active)
same,growth inhibition,[11]; at 1.2 µM,-49%
same,growth inhibition,[11]; at 3.7 µM,-5%
same,growth inhibition,[11]; [17],62%
same,growth inhibition,[11]; at 11.0 µM,97% (active)
same,growth inhibition,[11]; at 33.0 µM,97% (active)
same,growth inhibition,[11]; [18],98% (active)
same,growth inhibition,[11]; at 50.0 µM,92% (active)
same,growth inhibition,[11]; at 100.0 µM,95% (active)
same,growth inhibition,[12]; at 1.2 µM,-3%
same,growth inhibition,[12]; at 3.7 µM,26%
same,growth inhibition,[12]; at 11.0 µM,95% (active)
same,growth inhibition,[12]; at 33.0 µM,97% (active)
same,growth inhibition,[12]; at 100.0 µM,95% (active)
same,growth inhibition,[13]; at 1.2 µM,-3%
same,growth inhibition,[13]; at 3.7 µM,41%
same,growth inhibition,[13]; at 11.0 µM,98% (active)
same,growth inhibition,[13]; at 33.0 µM,97% (active)
same,growth inhibition,[13]; at 100.0 µM,97% (active)
same,growth inhibition,[14]; at 1.2 µM,8%
same,growth inhibition,[14]; at 3.7 µM,41%
same,growth inhibition,[14]; at 11.0 µM,96% (active)
same,growth inhibition,[14]; at 33.0 µM,97% (active)
same,growth inhibition,[14]; at 100.0 µM,96% (active)
same,growth inhibition,[15]; [17],64%
same,growth inhibition,[15]; [18],98% (active)
same,growth inhibition,[15]; at 50.0 µM,91% (active)
same,growth inhibition,[16]; at 1.2 µM,-15%
same,growth inhibition,[16]; at 3.7 µM,-8%
same,growth inhibition,[16]; at 11.0 µM,90% (active)
same,growth inhibition,[16]; at 33.0 µM,98% (active)
same,growth inhibition,[16]; at 100.0 µM,97% (active)
